Only some compounds are listed: those with a hit (about 0.25% of all), similar ones and a draw of the others.
PGK inhibitor: blocks T. brucei phosphoglycerate kinase; P07378; PGK/GAPDH coupled, Kinase-Glo luminescence, 60 min; Potency, µM (series often up to 57.5 µM), actives largely listed as inhibitors; hit rate 0.043% among 380,000; AID 602233; note: nearly all actives have a fitted effect of over 60% in size
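Recombinant glycosomal PGK reaction used 1,3-bisphosphoglycerate generated in-well by GAPDH (100nM final) in 100mM TEA pH 7.6, 5mM MgCl2, 0.01% Tween-20. After 60 minutes at room temperature, ATP was read by Kinase-Glo Plus luminescence end-point.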
BCR signal inh: chronic active BCR signaling inhibition; Potency, µM (series often up to 46.1 µM), actives largely listed as inhibitors; AID 493014; ABC-DLBCL IkBa-CBG/CBR reporter, luminescence ratio, 4 h; hit rate 0.05% among 340,000; active = well fitted inhibition curve with a large enough effect in the signal ratio, with a control signal flat, not every such curve was filed as active; inconclusive = small, poorly fitted or top-dose-only effect, or effect the other way, or a change in a side signal; the % refers to the signal ratio
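TMD8 human ABC-DLBCL cells with doxycycline-inducible IκBα–green luciferase fusion and unfused red luciferase, in 0.5% FBS medium; compounds up to 46 uM, 4 h at 37C. Green/red luminescence ratio, filter-overlap corrected, fitted to concentration-response curves.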
Tb PFK inh: inhibitors of T. brucei phosphofructokinase. O15648. T. brucei PFK, ADP-Glo luminescence. Potency, µM (top dose mostly 57.5 µM), hits mostly inhibitors. hit rate 0.17% among 330,000; note: nearly all actives have a fitted effect of over 60% in size
Target sequence (O15648 whole entry, looked up): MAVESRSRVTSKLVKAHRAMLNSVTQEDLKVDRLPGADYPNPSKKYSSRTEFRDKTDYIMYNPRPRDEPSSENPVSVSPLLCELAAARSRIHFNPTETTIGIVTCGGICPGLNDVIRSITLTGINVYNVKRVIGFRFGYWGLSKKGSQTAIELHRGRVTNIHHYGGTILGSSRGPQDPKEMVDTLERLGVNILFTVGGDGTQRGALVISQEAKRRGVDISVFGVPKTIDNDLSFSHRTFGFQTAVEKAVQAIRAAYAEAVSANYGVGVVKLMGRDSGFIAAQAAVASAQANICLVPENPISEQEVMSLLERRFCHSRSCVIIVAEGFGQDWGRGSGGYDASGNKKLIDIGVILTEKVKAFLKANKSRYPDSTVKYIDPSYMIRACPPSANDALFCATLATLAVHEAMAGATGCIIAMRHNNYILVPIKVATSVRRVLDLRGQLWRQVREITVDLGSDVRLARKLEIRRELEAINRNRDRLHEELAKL
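Luminescent ADP detection (ADP-Glo, two-step: ATP depletion then ADP-to-ATP conversion for luciferase) reported PFK activity after 45 min room-temperature reaction of 1.25 nM enzyme with 0.5 mM F6P and 0.1 mM ATP at pH 8.0.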
RGS4 inhibitor: human RGS4 inhibition | P49798 | Transcreener GDP fluorescence polarization, RGS4-accelerated GTP hydrolysis | Potency, µM (highest dose often 114 µM), hits mostly inhibitors | hit rate 0.039% among 390,000 | AID 504845; note: nearly all actives have a fitted effect of over 75% in size
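MLSMR compounds (23 nl, pin-transferred) preincubated 10 min at room temperature with a 500nM (2x) first reagent, then RGS4 at 900nM (2x) plus Transcreener GDP mix added; fluorescence polarization (620/688 nm) read before and after 90 min at 30 °C.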
USP2a block: inhibitors of human ubiquitin-specific protease USP2a; O75604; USP2 core, Ub-CHOP2 coupled fluorogenic reporter, 485/531; Potency, µM (doses to about 38.3 µM), most hits filed as inhibitors; hit rate 0.01% among 330,000
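Deubiquitinase activity read as fluorescence (485/531 nm) after Ub-CHOP2 cleavage activates the enterokinase reporter on its substrate; USP2 core 10nM, Ub-CHOP2 and substrate 25nM each, 30min compound preincubation then 60min RT; data normalized to NEM, curves fitted.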
Each line names hits and unclear results; the compound was inactive in the other large screens; ! = not active in a repeat. Unless noted, calls come from the whole dose curve; as a rule, active = well fitted curve in the direction sought with a large enough effect; inconclusive = small, poorly fitted or top-dose-only effect, or another doubt; inactive = no such curve, though single readings can be large; an effect the other way counts as inactive or inconclusive.

CCOC(=O)N1CCC(N(C(=O)Nc2ccc(Cl)c(Cl)c2)C(C)CC)CC1 (stereo not drawn)	BCR signal inh inconclusive, Tb PFK inh 23.9µM
CCCC[C@@H]1CCCO[C@@](C(=O)NCCOC)(C(F)(F)F)C1	none (no result: PGK inhibitor, BCR signal inh, Tb PFK inh, USP2a block)
O=C1CCN(CCc2ccccc2)CCN1C(CSc1ccc(Br)cc1)Cc1ccccc1 (stereo not drawn)	none (no result: PGK inhibitor, BCR signal inh, Tb PFK inh, USP2a block)
COc1ccc(-c2c(C3C4C=CCCC4(C)C(=O)N3Cc3ccccc3)ccc3ccccc23)cc1 (stereo not drawn)	none (no result: PGK inhibitor, BCR signal inh, Tb PFK inh, USP2a block)
CC(C)(C)c1cc(/C=C(\C#N)C(N)=S)cc(C(C)(C)C)c1O	RGS4 inhibitor 10.6µM (no result: PGK inhibitor, BCR signal inh, Tb PFK inh, USP2a block)
COCCn1c(SCc2nc3sc(C(=O)OC)c(C)c3c(=O)[nH]2)nc2ccccc21	none
OCC1O[C@H]([S-])[C@H](O)[C@@H](O)[C@@H]1O.[Au+] (stereo partly drawn)	RGS4 inhibitor 0.597µM (no result: PGK inhibitor, BCR signal inh, Tb PFK inh, USP2a block)
CN(C)c1ccc(N=Nc2nc3ccccc3n2C)cc1	PGK inhibitor 14.1µM, BCR signal inh inconclusive
O=C(CCS(=O)(=O)c1ccc(Br)cc1)NCc1ccc(F)cc1	PGK inhibitor inconclusive, Tb PFK inh 23.9µM
Cc1ccc(NC(=S)NNC(=S)Nc2ccc(C)cc2C)cc1	BCR signal inh 17.8µM, RGS4 inhibitor inconclusive
CC[C@@H](C)[C@H](NS(=O)(=O)c1cccc2ccccc12)C(=O)N[C@H](C=O)Cc1c[nH]c2ccccc12	none (no result: PGK inhibitor, BCR signal inh, Tb PFK inh, USP2a block)
c1ccc(CSc2nnc(-c3ccco3)o2)cc1	BCR signal inh inconclusive
O=c1ccn([C@@H]2O[C@H](COP(=O)(O)O)[C@@H](O)[C@H]2O)c(=O)[nH]1	RGS4 inhibitor 37.7µM (no result: PGK inhibitor, BCR signal inh, Tb PFK inh, USP2a block)
Nc1ccc2nc(-c3ccc(-c4nc5ccc(N)cc5[nH]4)cc3)[nH]c2c1	Tb PFK inh inconclusive, RGS4 inhibitor inconclusive
COC(=O)C1=C[C@@H](C(=O)OC)C2C3=C(C(=O)[C@]2(CC(C)C)NC(=O)c2ccccc2)[C@H](C)n2c(=O)n(C)c(=O)n2[C@@H]3C1 (stereo partly drawn)	none (no result: PGK inhibitor, BCR signal inh, Tb PFK inh, USP2a block)
COc1ccc(-c2ccc(C(C)=O)cc2)cc1C1C2C=CCCC2(C)C(=O)N1Cc1ccccc1 (stereo not drawn)	none (no result: PGK inhibitor, BCR signal inh, Tb PFK inh, USP2a block)
CCCN1CCC(=O)N(C(CSc2ccc(C)cc2)CC(C)C)CC1 (stereo not drawn)	none (no result: PGK inhibitor, BCR signal inh, Tb PFK inh, USP2a block)
O=c1c(-c2ccc([N+](=O)[O-])cc2)coc2c(O)c(O)ccc12	PGK inhibitor 8.91µM
CCn1c(SCc2nc3sc(C(=O)O)c(C)c3c(=O)[nH]2)nc2ccccc21	PGK inhibitor 20µM
CCCCC/C=C\C/C=C\CCCCCCCC(=O)O[C@@H](CO)COC(=O)CCCCCCCCCCCCCCCCC	RGS4 inhibitor 2.67µM (no result: PGK inhibitor, BCR signal inh, Tb PFK inh, USP2a block)
Cn1c(N=Nc2ccccc2)nc2ccccc21	PGK inhibitor inconclusive, BCR signal inh inconclusive, Tb PFK inh 12µM
Cc1ccc(CNC(=O)CCS(=O)(=O)c2ccc(Br)cc2)cc1	PGK inhibitor inconclusive, Tb PFK inh inconclusive
N[C@@H](Cc1c[nH]c2ccc(O)cc12)C(=O)O	RGS4 inhibitor 23.8µM!
COCCNC(=O)/C(C#N)=C/c1cccc(/C=C(\C#N)C(=O)NCCOC)c1	BCR signal inh 14.6µM
S=C(Nc1ccccc1)Nc1nccs1	BCR signal inh inconclusive, RGS4 inhibitor 10.6µM!
N#CC(C#N)=Cc1ccc(O)c(O)c1	Tb PFK inh inconclusive, RGS4 inhibitor 18.9µM!
CCOc1cc(NC(=O)CCl)c(OCC)cc1NC(=O)CCl	BCR signal inh 14.1µM
CCc1ccc(/C=C(/C#N)C(N)=S)cc1	RGS4 inhibitor inconclusive
O=C(O)c1ccccc1NS(=O)(=O)c1ccc(N/N=C/c2ccc(O)c(O)c2)c([N+](=O)[O-])c1	PGK inhibitor 35.5µM, RGS4 inhibitor inconclusive (no result: BCR signal inh, Tb PFK inh, USP2a block)
O=C(O)c1ccc(CSc2nnc(-c3ccco3)o2)cc1	BCR signal inh 18.4µM
CC(=O)c1cc(C(=O)Nc2cc(C)cc(C)c2)c2ccccn12	none (no result: BCR signal inh, Tb PFK inh, USP2a block)
O=C1NC(=O)/C(=C/c2ccc(-c3ccc(F)cc3O)o2)S1	RGS4 inhibitor 21.2µM (no result: PGK inhibitor, BCR signal inh, Tb PFK inh, USP2a block)
Nc1ccn(C2OC(COP(=O)(O)O)C(O)C2O)c(=O)n1 (stereo not drawn)	none (no result: BCR signal inh, Tb PFK inh, USP2a block)
Nc1ccc(-c2nc3ccc(-c4nc5ccc(N)cc5[nH]4)cc3[nH]2)cc1	RGS4 inhibitor 26.7µM (no result: PGK inhibitor, BCR signal inh, Tb PFK inh, USP2a block)
O=C1NC(=S)SC1=Cc1ccc(F)cc1	none (no result: BCR signal inh, Tb PFK inh, USP2a block)

Screening results as filed in PubChem BioAssay.
